Compound activity: PubChem BioAssay, several laboratories
sEH inhibitor – soluble epoxide hydrolase (human) inhibition | 91,000 tested, 0.34% active | inhibition, % at 2 µM | P34913 | recombinant human sEH enzymatic activity assay | AID 707; in the data active = inhibition above about 80%
sEH activator – soluble epoxide hydrolase (human) activation; 91,000 tested, 0.04% active; activation, % at 2 µM; purified human sEH enzymatic activity, activator screen; in the data active = activation above about 37%
CYP2C19 act – activators of human cytochrome P450 2C19. activation factor at 5 µM. recombinant CYP2C19, luciferin-H EGE luminescence; active compounds read high; 0 = fully inhibited enzyme, 1 = untreated enzyme. 96,000 tested, under 10 active. AID 1025;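 active = activation factor of at least 2 at 5 µM in the primary screen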
CYP2C19 inhib – inhibitors of human CYP2C19. CYP2C19 Supersomes, luciferin-H EGE luminescence, 30 min. 96,000 tested, 21% active. AID 778. P33261. inhibition, % at 5 µM;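 active = CYP2C19 inhibition above a set limit at 5 µM in the primary screen, cut at about 50% in these data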
CYP2C9 act – increases human cytochrome P450 2C9 activity | P11712 | recombinant CYP2C9, luciferin-H conversion, luminescence; active compounds read high; factor 1 = untreated enzyme, 0 = blocked | activation factor at 5 µM | 96,000 tested, 1.4% active | AID 1024;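 active = activation factor of 2 or more for CYP2C9 at a 5 µM dose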
Target sequence (P11712 whole entry, looked up): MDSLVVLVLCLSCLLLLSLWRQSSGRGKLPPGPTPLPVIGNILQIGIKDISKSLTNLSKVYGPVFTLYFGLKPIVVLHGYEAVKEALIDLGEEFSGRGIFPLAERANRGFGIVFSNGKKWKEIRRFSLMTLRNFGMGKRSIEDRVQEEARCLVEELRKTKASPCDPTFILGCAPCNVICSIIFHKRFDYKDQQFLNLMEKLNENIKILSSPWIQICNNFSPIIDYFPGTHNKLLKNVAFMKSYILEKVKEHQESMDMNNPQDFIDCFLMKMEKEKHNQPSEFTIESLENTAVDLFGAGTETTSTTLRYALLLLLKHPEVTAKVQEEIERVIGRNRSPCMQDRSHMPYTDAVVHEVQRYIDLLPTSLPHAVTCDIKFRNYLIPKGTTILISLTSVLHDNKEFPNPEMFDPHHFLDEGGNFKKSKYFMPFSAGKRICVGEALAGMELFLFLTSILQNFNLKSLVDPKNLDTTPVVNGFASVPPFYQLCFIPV
CYP2C9 inhib – blocks human cytochrome P450 2C9. AID 777. 96,000 tested, 20% active. P11712. inhibition, % at 5 µM. CYP2C9 Supersomes, luciferin-H conversion, luminescence;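 active = blocking of liver enzyme CYP2C9 beyond about 50% at 5 µM, limit read from the data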
Large screens that a line does not name were inactive. Sampled rows, rich in hits. Any-hit rate of the full collection: about 27%.

CC(C)CC(c1nnnn1CC1CCCO1)N1CCN(Cc2ccc3c(c2)OCO3)CC1 (configuration not stated)	none
COCc1ccc2oc(C(=O)O)cc2c1	none
COc1c(S(=O)(=O)N2CCN(c3ccc(F)cc3)CC2)ccc(Cl)c1Cl	CYP2C19 inhib 61
O=C(CSc1nnc(-c2ccncc2)n1C1CCCCC1)Nc1cccc(O)c1	none
c1ccc(-c2cc3c(N4CCOCC4)ncnc3s2)cc1	CYP2C19 inhib 78.7 (no result: sEH inhibitor, sEH activator)
CC1(C)Cc2[nH]c(=S)c(C#N)cc2CO1	none
CN(C)S(=O)(=O)N1CCN(c2ccc(Cl)cc2)CC1	CYP2C19 inhib 62.9 (no result: sEH inhibitor, sEH activator)
CCOc1ccc(S(=O)(=O)N2CCCC2)cc1	none
COc1ccc(CCN(Cc2cc3cc(C)cc(C)c3nc2Cl)C(=O)C2CC2)cc1	none
COc1ccc(-c2cc3nc4n(c(=O)c3s2)CCC4)cc1	CYP2C19 inhib 70, CYP2C9 inhib 51
CCOC(=O)c1ccc(NC(=O)COc2ccc(S(=O)(=O)NC(C)C)cc2)cc1	none
CCn1c(SCC(=O)OCc2ccccc2)nnc1-c1ccco1	none
Cc1c(C(=O)NCc2cccnc2)oc2ccc(S(=O)(=O)N3CCCC(C)C3)cc12 (configuration not stated)	none (no result: sEH inhibitor, sEH activator)
O=C(Nc1nc(-c2ccc3c(c2)OCO3)cs1)C1COc2ccccc2O1 (configuration not stated)	CYP2C9 inhib 80 (no result: sEH inhibitor, sEH activator)
Cn1c(SCC(=O)Nc2cccc(F)c2)nnc1-c1cccnc1	none (no result: sEH inhibitor, sEH activator)
Cc1ccsc1C(=O)OCC(=O)NCc1ccc2c(c1)OCO2	CYP2C19 inhib 60, CYP2C9 inhib 72 (no result: sEH inhibitor, sEH activator)
Cc1cc(C)nc(-n2nc(C)c3c(C)c(C)c(C)nc32)n1	none
CCn1c(COc2cccc(OC)c2)nnc1SCC(=O)Nc1cccc(OC)c1	CYP2C19 inhib 82.4, CYP2C9 inhib 63.7
COc1ccc(OC)c(C(=O)CN2CCN(S(=O)(=O)c3ccc(Br)cc3)CC2)c1	CYP2C19 inhib 83, CYP2C9 inhib 58 (no result: sEH inhibitor, sEH activator)
CCOc1ccc(S(=O)(=O)Nc2ccc3c(c2)OCO3)c2cccnc12	CYP2C19 inhib 82
CSc1cccc(NC(=O)COc2ccccc2)c1	none
CCOc1ccc2ccccc2c1C(=O)Nc1cc(=O)n(C)c(=O)n1C	none (no result: CYP2C19 act, CYP2C19 inhib, CYP2C9 act, CYP2C9 inhib)
O=C1CC(c2ccncc2)c2cc3c(cc2N1)OCCO3 (configuration not stated)	CYP2C19 inhib 60.6, CYP2C9 inhib 58.9
COc1ccc(-c2c(C#N)c(C)nc3c2C(=O)c2ccccc2-3)cc1	CYP2C19 inhib 57
CC12CCC(c3c(C(=O)O)nn(-c4ccccc4)c31)C2(C)C (configuration not stated)	none
CCC(=Nc1ccc(Cc2ccncc2)cc1)c1c(O)n(C)c(=O)n(C)c1=O	CYP2C19 inhib 95.6, CYP2C9 inhib 91.7
COC(=O)C1=C(C)N=C2SC(C)C(=O)N2C1c1cccc(F)c1 (configuration not stated)	none
O=C1CCc2cc(S(=O)(=O)N3CCC(C(=O)NC4CCCc5ccccc54)CC3)ccc2N1 (configuration not stated)	none
COc1ccc(Cl)cc1NC(=O)C(=O)NC1CCCCCC1	none
CC12CCC(C(=O)NCc3ccc4c(c3)OCO4)(OC1=O)C2(C)C (configuration not stated)	CYP2C19 inhib 55.9
CCCCN(C)C(=O)C(Cc1ccccc1)NS(=O)(=O)c1ccc2c(c1)c(=O)n(C)c(=O)n2C (configuration not stated)	none
Cc1cc(C(=O)OCC(=O)Nc2ccc(F)cc2F)c(C)o1	CYP2C19 inhib 56.2
CC(=O)c1ccc(NC(=O)CN2C(=O)COc3ccc(Cl)cc32)cc1	CYP2C19 inhib 75
CCCc1nc(N2CCOCC2)c2sc(=S)n(-c3ccccc3)c2n1	none
CCC(=O)n1nc(-c2ccc(Cl)cc2)nc1NCc1ccccc1	CYP2C9 inhib 50.5 (no result: sEH inhibitor, sEH activator)
COc1ccc(-c2nc(N)ncc2Oc2ccccc2Br)c(O)c1	none
O=C(c1ccc(NS(=O)(=O)c2ccccc2)cc1)N1CCN(Cc2ccc3c(c2)OCO3)CC1	CYP2C9 inhib 94
Cc1cc(C)n2nc(SCc3cc(=O)oc4ccc5ccccc5c34)nc2n1	none
CCOc1ccc(OCCSc2nnnn2-c2ccccc2)cc1	CYP2C9 inhib 50
O=C(NCCN1CCN(c2ccccc2F)CC1)c1cccn2c(=O)c3ccccc3nc12	CYP2C19 inhib 59.8, CYP2C9 inhib 57.3
Nc1c(C(=O)c2ccccc2)oc2ccc(Br)cc12	CYP2C19 inhib 70.1
O/N=C(\c1ccc(Cl)cc1Cl)c1ncc(C(F)(F)F)cc1Cl	CYP2C19 inhib 92.7, CYP2C9 inhib 74.5
O=c1cc(N2CCN(Cc3ccccc3)CC2)[nH]c(=O)n1-c1ccc(Br)cc1	none
C#CCSc1nc(Cc2ccc(Cl)cc2)nc2ccccc12	none
Cc1ccc2c3c([nH]c2c1C)-c1nonc1CC3	none (no result: CYP2C19 act, CYP2C19 inhib, CYP2C9 act, CYP2C9 inhib)
CC(C)OC(=O)c1c2nc3ccccc3nc2n2c1[nH]c(=O)c1ccccc12	none
CC(=O)c1cccc(NC(=O)Nc2cccnc2)c1	none (no result: CYP2C19 act, CYP2C19 inhib, CYP2C9 act, CYP2C9 inhib)
Cc1ccc(S(=O)(=O)N2CCN(S(=O)(=O)c3ccccc3)C2c2ccc(N(C)C)cc2)cc1 (configuration not stated)	CYP2C19 inhib 94, CYP2C9 inhib 88
CS(=O)(=O)N1CCN(C2CCN(Cc3ccccc3)CC2)CC1	none
COc1ccc(C(=O)CSc2nc3nc(C)cc(C)c3c(=O)[nH]2)cc1OC	none (no result: CYP2C19 act, CYP2C19 inhib, CYP2C9 act, CYP2C9 inhib)
COCCn1c(=O)[nH]c2cc(C(=O)NCC3CCCO3)ccc2c1=O (configuration not stated)	none (no result: sEH inhibitor, sEH activator)
O=C(CSc1nnc(COc2ccc(F)cc2)o1)N1c2ccccc2CCc2ccccc21	CYP2C19 inhib 83, CYP2C9 inhib 96 (no result: sEH inhibitor, sEH activator)
O=C(OCC#CCSc1nnc(-c2ccccc2)o1)c1cccs1	none
COc1ccc(S(=O)(=O)N2CCN(S(=O)(=O)c3ccc(C(F)(F)F)cc3)CC2)cc1C	none
CC(C)(C)n1nc2c(c1NC(=O)Cc1ccc(F)cc1)CSC2	CYP2C19 inhib 64.1, CYP2C9 inhib 67.9 (no result: sEH inhibitor, sEH activator)
Cc1noc(C)c1S(=O)(=O)N1CCCC(C(=O)NCCc2ccc(Cl)cc2)C1 (configuration not stated)	CYP2C19 inhib 69
O=C(NCc1cccs1)c1cccc(Nc2nc3ccc(Br)cc3[nH]2)c1	CYP2C9 inhib 83
COc1cccc(-c2nnn(CC(=O)Nc3ccc(C)cc3C)n2)c1OC	none (no result: sEH inhibitor, sEH activator)
Cc1cc(NS(=O)(=O)c2ccc(Br)s2)no1	none (no result: CYP2C19 act, CYP2C19 inhib, CYP2C9 act, CYP2C9 inhib)
CSCCC(NC(=O)c1ccccc1)C(=O)OCC(=O)Nc1ccc(C)c(Cl)c1 (configuration not stated)	CYP2C9 inhib 82.1
O=C(Nc1nc(-c2ccc(S(=O)(=O)N3CCCC3)cc2)cs1)C1COc2ccccc2O1 (configuration not stated)	CYP2C19 inhib 62, CYP2C9 inhib 92
